Data from PubChem BioAssay (EPA / NIEHS).
Results filed as inconclusive are left out. Calls of active or inactive are those of the source. How the source made its calls: active means hit-call score of the fitted dose curve at least 0.9, where 1 is the maximum; inconclusive means response in the unintended direction; inactive means score below 0.9.

Legend:
[1] = target: human RAR-related Orphan Receptor gamma (RORg), RORC (gene 6097) (UniProt P51449); assay: ATG_RORg_TRANS: Attagene TRANS-FACTORIAL HepG2 Assay for human RAR-related Orphan Receptor gamma (RORg) (AID 2283011)
In short: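 First, HepG2 liver cells were transfected with GAL4-UAS-driven reporter constructs and the RORg-Gal4 fusion. Next, they were treated with chemical for 24 h. Finally, reporter mRNA was quantified by RT-PCR and capillary electrophoresis, with upward activity fitted against DMSO.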

[2] = target: human Retinoid X Receptor beta (RXRb), RXRB (gene 6257) (UniProt P28702); assay: ATG_RXRb_TRANS: Attagene TRANS-FACTORIAL HepG2 Assay for human Retinoid X Receptor beta (RXRb) (AID 2283013)
In short: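 HepG2 cells transiently transfected with multiplexed reporter units driven by GAL4-UAS and exogenous chimeric NR-Gal4 proteins; treated 24 h. Reporter mRNA measured by RT-PCR, 6-FAM labelling and capillary electrophoresis; gain-of-signal fitted versus DMSO baseline.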

[3] = target: Peroxisome proliferator-activated receptor gamma (Homo sapiens) (UniProt P37231); assay: ATG_PPARg_TRANS: Attagene TRANS-FACTORIAL HepG2 Assay for human Peroxisome Proliferator-activated Receptor-gamma (PPARg) (AID 2283007)
In short: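 Endpoint reflects upward reporter mRNA change versus DMSO controls. Setup: transiently transfected HepG2, GAL4-UAS reporters driven by chimeric NR-Gal4, 24 h incubation, RT-PCR with capillary electrophoresis read-out.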

[4] = target: Nuclear receptor subfamily 1 group I member 2 (Homo sapiens) (UniProt O75469); assay: ATG_PXR_TRANS: Attagene TRANS-FACTORIAL HepG2 Assay for human Pregnane X Receptor (PXR) (AID 2283008)
In short: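 HepG2 cells transiently transfected with GAL4-UAS reporter units and PXR-Gal4 chimera, exposed 24 h. Reporter mRNA quantified by RT-PCR, fluorescent labelling, HpaI digestion and capillary electrophoresis; gain of signal vs DMSO.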

[5] = target: human RAR-related Orphan Receptor beta (RORb), RORB (gene 6096) (UniProt Q92753); assay: ATG_RORb_TRANS: Attagene TRANS-FACTORIAL HepG2 Assay for human RAR-related Orphan Receptor beta (RORb) (AID 2283010)
In short: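 HepG2 cells were transiently transfected with multiplexed GAL4-UAS reporter units expressing chimeric nuclear receptor–GAL4 proteins, then dosed for 24 h. Reporter mRNA was quantified by RT-PCR with fluorescent labelling and capillary electrophoresis; gain of signal was fitted relative to DMSO.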

[6] = target: Retinoic acid receptor alpha (Homo sapiens) (UniProt P10276); assay: ATG_RARa_TRANS: Attagene TRANS-FACTORIAL HepG2 Assay for human Retinoic Acid Receptor alpha (RARa) (AID 2283005)
In short: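 HepG2 transiently transfected with multiplex GAL4-UAS reporter units including a human RARa–GAL4 chimera; 24 h compound exposure. Reporter mRNA quantified by RT-PCR, 6-FAM labeling and capillary electrophoresis; gain of signal versus DMSO.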

[7] = target: Retinoic acid receptor RXR-alpha (Homo sapiens) (UniProt P19793); assay: ATG_RXRa_TRANS: Attagene TRANS-FACTORIAL HepG2 Assay for human Retinoid X Receptor alpha (RXRa) (AID 2283012)
In short: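 HepG2 cells transiently transfected with multiplexed GAL4-UAS reporter units and chimeric NR-GAL4 fusions, dosed 24 h. Reporter mRNA measured by RT-PCR, FAM labelling, HpaI digestion and capillary electrophoresis; gain-of-signal fitted relative to DMSO baseline.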

[8] = target: human Thyroid Receptor alpha (THRa1), THRA (gene 7067) (UniProt P10827); assay: ATG_THRa1_TRANS: Attagene TRANS-FACTORIAL HepG2 Assay for human Thyroid Receptor alpha (THRa1) (AID 2283014)
In short: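 Reporter transcript induction, read by capillary electrophoresis of 6-FAM-labelled RT-PCR products, reflects activity of a transfected THRa1-Gal4 fusion in HepG2 liver cells. Cells were dosed for 24 h; activity was fitted in the positive direction against DMSO.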

[9] = target: human Retinoic Acid Receptor gamma (RARg), RARG (gene 5916) (UniProt P13631); assay: ATG_RARg_TRANS: Attagene TRANS-FACTORIAL HepG2 Assay for human Retinoic Acid Receptor gamma (RARg) (AID 2283009)
In short: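 HepG2 cells transiently transfected with multiplexed reporter units expressing chimeric RARg-GAL4 and GAL4-UAS-driven reporters; 24 h compound exposure. Reporter mRNA quantified by RT-PCR with fluorescent labelling and capillary electrophoresis; gain-of-signal fitted relative to DMSO baseline.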

Measured: AC50

Sequence of human RAR-related Orphan Receptor beta (RORb), RORB (gene 6096) (Q92753 whole entry, looked up, the tested form may be a part): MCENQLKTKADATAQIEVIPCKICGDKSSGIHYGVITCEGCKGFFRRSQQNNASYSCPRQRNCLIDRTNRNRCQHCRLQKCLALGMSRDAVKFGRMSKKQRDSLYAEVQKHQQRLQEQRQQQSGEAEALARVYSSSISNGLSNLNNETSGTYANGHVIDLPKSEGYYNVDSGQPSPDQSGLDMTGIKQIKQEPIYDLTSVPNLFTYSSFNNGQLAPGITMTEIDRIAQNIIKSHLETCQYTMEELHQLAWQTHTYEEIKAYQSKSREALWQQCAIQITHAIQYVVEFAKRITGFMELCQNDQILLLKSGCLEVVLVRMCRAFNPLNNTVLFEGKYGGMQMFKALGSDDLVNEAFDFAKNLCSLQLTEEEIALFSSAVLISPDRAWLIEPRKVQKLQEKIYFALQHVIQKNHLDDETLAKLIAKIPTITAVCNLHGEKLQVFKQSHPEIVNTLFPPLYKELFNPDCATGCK
Sequence of Retinoic acid receptor RXR-alpha (Homo sapiens) (P19793 whole entry, looked up, the tested form may be a part): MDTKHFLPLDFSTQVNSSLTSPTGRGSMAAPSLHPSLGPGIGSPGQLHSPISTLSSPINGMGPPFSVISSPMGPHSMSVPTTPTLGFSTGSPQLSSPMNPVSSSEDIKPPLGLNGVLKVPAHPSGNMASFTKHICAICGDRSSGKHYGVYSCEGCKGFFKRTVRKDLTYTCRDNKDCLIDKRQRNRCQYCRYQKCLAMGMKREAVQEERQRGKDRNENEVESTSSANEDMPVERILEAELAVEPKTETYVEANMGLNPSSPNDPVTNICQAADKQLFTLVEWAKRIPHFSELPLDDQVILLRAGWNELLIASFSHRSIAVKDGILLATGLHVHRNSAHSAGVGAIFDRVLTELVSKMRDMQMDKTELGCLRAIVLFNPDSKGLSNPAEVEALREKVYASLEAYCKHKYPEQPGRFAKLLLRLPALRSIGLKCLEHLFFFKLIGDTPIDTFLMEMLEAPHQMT
Sequence of Retinoic acid receptor alpha (Homo sapiens) (P10276 whole entry, looked up, the tested form may be a part): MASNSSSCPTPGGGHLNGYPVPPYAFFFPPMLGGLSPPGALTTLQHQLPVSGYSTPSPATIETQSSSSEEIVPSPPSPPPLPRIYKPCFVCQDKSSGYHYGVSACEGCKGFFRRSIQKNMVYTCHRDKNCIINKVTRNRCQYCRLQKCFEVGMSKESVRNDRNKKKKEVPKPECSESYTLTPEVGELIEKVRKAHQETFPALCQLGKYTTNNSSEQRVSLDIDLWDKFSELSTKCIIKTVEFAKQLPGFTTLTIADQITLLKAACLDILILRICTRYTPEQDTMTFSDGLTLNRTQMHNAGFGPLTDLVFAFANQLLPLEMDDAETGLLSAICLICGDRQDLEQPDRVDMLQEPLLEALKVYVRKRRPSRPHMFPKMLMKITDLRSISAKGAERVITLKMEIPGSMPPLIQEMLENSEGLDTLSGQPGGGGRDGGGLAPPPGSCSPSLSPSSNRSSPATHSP
Sequence of human Retinoic Acid Receptor gamma (RARg), RARG (gene 5916) (P13631 whole entry, looked up, the tested form may be a part): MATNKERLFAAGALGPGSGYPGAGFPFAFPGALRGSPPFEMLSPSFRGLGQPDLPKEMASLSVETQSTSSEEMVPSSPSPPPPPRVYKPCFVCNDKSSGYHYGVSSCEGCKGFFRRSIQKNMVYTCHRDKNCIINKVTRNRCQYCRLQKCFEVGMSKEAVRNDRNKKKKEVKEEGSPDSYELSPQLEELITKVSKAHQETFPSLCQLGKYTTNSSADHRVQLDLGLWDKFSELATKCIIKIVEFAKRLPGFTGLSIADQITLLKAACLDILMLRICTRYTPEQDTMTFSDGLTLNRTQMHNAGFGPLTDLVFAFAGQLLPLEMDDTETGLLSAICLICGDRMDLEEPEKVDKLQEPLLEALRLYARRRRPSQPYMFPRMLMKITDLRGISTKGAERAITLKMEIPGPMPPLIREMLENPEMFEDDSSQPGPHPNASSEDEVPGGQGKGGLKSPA
Sequence of human Retinoid X Receptor beta (RXRb), RXRB (gene 6257) (P28702 whole entry, looked up, the tested form may be a part): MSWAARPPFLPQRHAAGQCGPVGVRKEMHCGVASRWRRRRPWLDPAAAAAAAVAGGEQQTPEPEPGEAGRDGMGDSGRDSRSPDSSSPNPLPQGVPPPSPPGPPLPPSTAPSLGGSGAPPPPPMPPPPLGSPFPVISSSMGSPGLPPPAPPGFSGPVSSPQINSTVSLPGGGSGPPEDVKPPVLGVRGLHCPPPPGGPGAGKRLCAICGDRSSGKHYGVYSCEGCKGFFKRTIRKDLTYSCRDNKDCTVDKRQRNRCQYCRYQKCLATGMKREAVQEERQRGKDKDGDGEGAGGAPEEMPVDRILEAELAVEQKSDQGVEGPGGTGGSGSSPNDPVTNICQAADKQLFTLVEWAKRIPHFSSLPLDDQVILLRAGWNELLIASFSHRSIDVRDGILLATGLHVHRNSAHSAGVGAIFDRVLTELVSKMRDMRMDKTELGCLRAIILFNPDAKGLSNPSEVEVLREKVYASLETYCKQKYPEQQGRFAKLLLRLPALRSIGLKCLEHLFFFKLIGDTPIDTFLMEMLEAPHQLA
Sequence of human Thyroid Receptor alpha (THRa1), THRA (gene 7067) (P10827 whole entry, looked up, the tested form may be a part): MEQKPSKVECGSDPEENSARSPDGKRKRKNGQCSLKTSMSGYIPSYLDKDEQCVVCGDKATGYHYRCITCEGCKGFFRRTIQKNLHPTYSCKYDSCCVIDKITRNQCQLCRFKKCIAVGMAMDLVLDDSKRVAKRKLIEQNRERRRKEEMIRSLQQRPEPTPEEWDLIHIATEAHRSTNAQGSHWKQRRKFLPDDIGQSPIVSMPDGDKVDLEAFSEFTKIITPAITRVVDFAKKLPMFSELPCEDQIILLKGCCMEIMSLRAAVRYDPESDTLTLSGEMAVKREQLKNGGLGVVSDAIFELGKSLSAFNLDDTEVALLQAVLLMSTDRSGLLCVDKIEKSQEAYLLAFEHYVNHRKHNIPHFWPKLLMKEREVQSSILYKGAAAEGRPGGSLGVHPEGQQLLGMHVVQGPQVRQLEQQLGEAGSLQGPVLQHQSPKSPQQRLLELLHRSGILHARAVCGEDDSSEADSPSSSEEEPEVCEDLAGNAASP
Sequence of Nuclear receptor subfamily 1 group I member 2 (Homo sapiens) (O75469 whole entry, looked up, the tested form may be a part): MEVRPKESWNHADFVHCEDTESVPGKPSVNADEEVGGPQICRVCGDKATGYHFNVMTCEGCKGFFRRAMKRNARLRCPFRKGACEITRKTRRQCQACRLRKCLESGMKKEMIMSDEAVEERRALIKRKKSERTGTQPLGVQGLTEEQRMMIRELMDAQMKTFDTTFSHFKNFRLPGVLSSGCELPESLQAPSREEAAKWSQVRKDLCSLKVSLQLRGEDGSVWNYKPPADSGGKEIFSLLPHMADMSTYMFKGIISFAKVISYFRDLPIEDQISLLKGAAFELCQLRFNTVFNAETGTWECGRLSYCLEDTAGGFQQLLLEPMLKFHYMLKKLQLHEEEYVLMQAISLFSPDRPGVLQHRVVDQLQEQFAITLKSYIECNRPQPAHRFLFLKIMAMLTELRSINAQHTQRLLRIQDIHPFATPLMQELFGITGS
Sequence of Peroxisome proliferator-activated receptor gamma (Homo sapiens) (P37231 whole entry, looked up, the tested form may be a part): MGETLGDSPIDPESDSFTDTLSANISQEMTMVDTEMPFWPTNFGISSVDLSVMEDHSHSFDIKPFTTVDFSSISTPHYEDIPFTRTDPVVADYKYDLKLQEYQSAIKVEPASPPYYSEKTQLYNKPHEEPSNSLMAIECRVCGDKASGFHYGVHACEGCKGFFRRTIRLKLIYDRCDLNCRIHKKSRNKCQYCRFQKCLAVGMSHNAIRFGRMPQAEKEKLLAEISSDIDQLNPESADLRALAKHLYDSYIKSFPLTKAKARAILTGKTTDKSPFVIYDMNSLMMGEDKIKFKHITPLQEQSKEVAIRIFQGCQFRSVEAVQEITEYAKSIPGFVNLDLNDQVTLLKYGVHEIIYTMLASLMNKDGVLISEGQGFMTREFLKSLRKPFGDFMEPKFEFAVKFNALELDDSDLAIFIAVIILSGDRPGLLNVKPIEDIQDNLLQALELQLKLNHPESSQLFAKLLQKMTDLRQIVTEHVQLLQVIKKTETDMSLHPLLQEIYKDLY
Sequence of human RAR-related Orphan Receptor gamma (RORg), RORC (gene 6097) (P51449 whole entry, looked up, the tested form may be a part): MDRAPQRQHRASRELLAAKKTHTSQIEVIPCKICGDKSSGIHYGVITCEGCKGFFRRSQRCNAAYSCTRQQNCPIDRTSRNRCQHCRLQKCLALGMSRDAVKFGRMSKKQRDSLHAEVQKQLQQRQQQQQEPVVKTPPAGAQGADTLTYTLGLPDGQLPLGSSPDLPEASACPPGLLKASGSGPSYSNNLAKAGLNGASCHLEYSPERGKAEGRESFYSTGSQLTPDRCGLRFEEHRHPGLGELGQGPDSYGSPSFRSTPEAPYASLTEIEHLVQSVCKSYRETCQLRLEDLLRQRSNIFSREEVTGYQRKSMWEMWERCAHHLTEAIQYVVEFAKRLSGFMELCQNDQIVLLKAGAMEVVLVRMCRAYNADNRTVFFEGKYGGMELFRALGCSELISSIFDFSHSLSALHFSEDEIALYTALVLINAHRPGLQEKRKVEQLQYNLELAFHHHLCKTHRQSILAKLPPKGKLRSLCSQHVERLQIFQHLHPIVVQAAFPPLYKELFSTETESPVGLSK

C[Si](C)(C)N[Si](C)(C)C
inactive: [1] | [2]

NNS(=O)(=O)c1ccc(Oc2ccc(S(=O)(=O)NN)cc2)cc1
inactive: [3] | [4] | [5]

CC(=O)OC/C=C(/C)CCC=C(C)C
not listed: [1] | [8] | [9]
inactive: all other assays above

O=C(Oc1ccccc1)c1ccccc1O
inactive: [3] | [2] | [8]

CCCCCCOc1ccc(N)cc1
inactive: [3] | [4]

Nc1ncnc2nc[nH]c12
inactive: [1] | [7]

CCN1CCCC1=O
inactive: [3] | [7] | [8]

CC(C)(C)N
inactive: [3] | [5] | [1] | [7] | [2]

CCCC(CC)c1ccccc1 (stereo not given)
inactive: [3] | [4] | [9] | [1] | [7]
active: [2] 66.4 µM

C=C(C)C1CC=C(C)CC1 (stereo not given)
inactive: [4] | [9] | [1] | [2]

CCCCNS(=O)(=O)c1ccccc1
inactive: [3] | [4] | [1] | [8]

CCOc1ccc(NC(N)=O)cc1
not listed: [1] | [4] | [7]
inactive: all other assays above

CC(=O)/C=C/C1C(C)=CCCC1(C)C (stereo not given)
active: [3] 42.1 µM | [4] 2.79 µM | [2] 31.3 µM
inactive: [1] | [7] | [8]

CC1=CCC(C(C)C)C=C1 (stereo not given)
inactive: [3] | [2]

CCCCOCC(C)O (stereo not given)
inactive: [3] | [4] | [9] | [7] | [2]

Cc1c(Cl)cccc1Cl
inactive: [5] | [7] | [8]

Cn1ccnc1
inactive: [6] | [7] | [2] | [8]

O=C(O)CCC(=O)O
inactive: [5] | [2]

CCCCCOC(=O)CCCCC
inactive: [8]

CCCC=C(C=O)CC
inactive: [4]
